This is part of a sample that, as a whole, favours compounds with a hit. Of some 83,000 tested, about 20% had one in any assay.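 Treatment: one concentration, 48 hours, 96-well format. Scoring: percent growth, with anything below 10 considered active.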 Values without a mark were called inactive. Activity calls are given as the source filed them.

Common to all, as to assay: NCI-60 one-dose screen, 48 h (100 = growth as untreated, 0 = no growth, -100 = all killed)
What all share (details): 10 µM unless noted

Experiment [1] relates to SK-MEL-2 melanoma.
In experiment [2] the test system is EKVX NSCLC.
Experiment [3] deals with SN12C renal.
For experiment [4], the system named is UO-31 renal.
The test system of experiment [5] is TK-10 renal.
Experiment [6] has as its system ACHN renal.
Experiment [7] concerns CAKI-1 renal.
Experiment [8] has as its system A498 renal.
Experiment [9] concerns CCRF-CEM leukemia.
Experiment [10] has as its system MOLT-4 leukemia.
The subject of experiment [11] is RPMI-8226 leukemia.
The test system of experiment [12] is OVCAR-8 ovarian.
Experiment [13] deals with OVCAR-5 ovarian.
Experiment [14] concerns OVCAR-4 ovarian.
In experiment [15] the test system is SK-OV-3 ovarian.
Experiment [16] concerns IGROV1 ovarian.
The subject of experiment [17] is OVCAR-3 ovarian.
Experiment [18] relates to HS 578T breast.
For experiment [19], the system named is NCI/ADR-RES ovarian.

`O=C1COCCN1c1ccc(NCc2cn(C(=O)c3ccc(Cl)cc3)c3ccccc23)cc1`: the growth is 61.5% in experiment [1]; 83.9% in experiment [2]; 74.9% in experiment [3]; 43.6% in experiment [4]; -26% (active) in experiment [5]; 65.7% in [6]. Also, the growth was -28.7% (active) in [7]; -88.9% (active) in experiment [8]; 77.1% in experiment [9]; 85.7% in [10]; 52.6% in [11]; 66% in experiment [12]. For the same compound, the growth is -25.7% (active) in [13]; 3.22% (active) in experiment [14]; 15.7% in experiment [15]; -2.18% (active) in experiment [16]; 10.6% in [17]; 72.9% in experiment [18]. Also, the growth in [19] was 67%.

On to `CCCCCCCCCCCCCCCCCCOc1ccccc1CC(=O)OCC[N+](CC)(CC)CC`, for which the growth in experiment [1] is -10.1% (active); in [2] it was 43.4%; in experiment [3] it was 15.2%; in experiment [4], 89.5%; in experiment [5] it was 38.5%; in [6] it was 64.4%. Also, the growth in experiment [7] was 35.6%; in [8], 65.9%; in [9] it was 15.7%; in experiment [10] it was 12.8%; in [11], -3.45% (active); in experiment [12], 17.7%. Also, the growth in experiment [13] is 41%; in experiment [14], 19.1%; in [15], 66.2%; in experiment [16] it was -26.9% (active); in experiment [17], 31.4%; in experiment [18], 38.2%. Moreover, the growth in experiment [19] was 95.9%.

Take `CCOc1ccc2nc(SCc3nc4n(n3)S(=O)(=O)c3ccccc3N4C)sc2c1`: the growth in [1] is 17.9%; in experiment [2] it was 14%; in [3], 22.2%; in experiment [4], -46.3% (active); in experiment [5] it was -8.01% (active); in experiment [6], 4.84% (active). Besides, the growth in [7] is -39.5% (active); in [8], -25.8% (active); in experiment [9], 3.93% (active); in experiment [10], 4.81% (active); in experiment [11], 30.7%; in experiment [12], 27.7%. The growth in experiment [13] was -9.82% (active); in experiment [14], 31.2%; in experiment [15], 35.3%; in [16] it was -30.9% (active); in experiment [17] it was 37.5%; in experiment [18], -59.3% (active). Also, in experiment [19], the growth was 6.82% (active).

Take `O=C(Cc1ccc(F)c(Cl)c1)Nc1cc(C2(C(F)(F)F)CC2)nn1Cc1ccccc1`: the growth in [1] is 18.9%; in experiment [2], 68.1%; in experiment [3], 49.3%; in [4], 42.4%; in experiment [5] it was 81%; in [6], 35.9%. Moreover, the growth in experiment [7] was 10.1%; in experiment [8], -2.62% (active); in [9], 15%; in experiment [10] it was 93%; in experiment [11] it was 75.8%; in experiment [12], 25.3%. Further, the growth in experiment [13] was 91.4%; in experiment [14], 75%; in experiment [15], -13.1% (active); in experiment [16] it was 62.2%; in experiment [17], 63.4%; in experiment [18], 26.2%. In addition, in [19], the growth is 56.9%.

As for `COc1ccc(CNC(=O)C(=O)[C@H](Cc2ccccc2)NC(=O)c2[nH]c3ccccc3c(=O)c2C)cc1`, the growth was 109% in experiment [1]; 95.5% in experiment [2]; 86.6% in experiment [3]; 97.4% in [4]; 98.8% in experiment [5]; 100% in experiment [6]. Also, the growth in experiment [7] was 94.4%; in experiment [8] it was 100%; in [9], 110%; in [10] it was 97.7%; in experiment [11] it was 102%; in [12] it was 102%. Moreover, the growth in [13] is 102%; in experiment [14] it was 99.5%; in experiment [15], 108%; in [16], 98.3%; in experiment [17], 103%; in [18], 98.8%. The growth in experiment [19] is 108%.

Consider `Cc1ccc(C2CC(c3ccc(Nc4ccnc5cc(Cl)ccc45)cc3)=NN2C=O)cc1` (configuration not stated), for which the growth in experiment [1] was 72.2%; in experiment [2] it was 50.1%; in experiment [3] it was 55.1%; in [4], 31.9%; in experiment [5] it was 83.2%; in experiment [6] it was 34.8%. The growth is 49% in [7]; 73.4% in experiment [8]; 28.2% in experiment [9]; 31.8% in experiment [10]; 19.8% in [11]; 59.8% in experiment [12]. Further, the growth was 94.8% in [13]; 38.7% in [14]; 84.8% in [15]; 48.2% in experiment [16]; 30.6% in [17]; 61.8% in experiment [18]. The growth in experiment [19] is 42.3%.

In the case of `CCCCNc1nc(NN2C(=O)c3cccc4cccc(c34)C2=O)nc(-n2cnc3ccccc32)n1`, the growth was 99% in [1]; 71.8% in experiment [2]; 90.5% in experiment [3]; 44.1% in [4]; 100% in experiment [5]; 81.3% in experiment [6]. The growth in experiment [7] is 75.6%; in experiment [8], 35.9%; in experiment [9] it was 96.3%; in [10], 77.4%; in [11] it was 86.9%; in experiment [12] it was 93.3%. Also, the growth was 83.8% in [13]; 67.7% in [14]; 99.3% in experiment [15]; 80.4% in [16]; 86.3% in [17]; 81.9% in experiment [18]. For the same compound, the growth in experiment [19] was 91.5%.

Regarding `Nc1cc2c(cc1Br)-c1cc(Cl)ccc1C2=O`, the growth in experiment [1] was 100%; in [2], 86.5%; in experiment [3] it was 102%; in experiment [4], 67.1%; in experiment [5], 115%; in experiment [6], 100%. Also, the growth in [7] was 78.5%; in experiment [8] it was 102%; in experiment [9], 98.2%; in experiment [10], 88.2%; in experiment [11], 88.7%; in experiment [12], 99.3%. The growth in experiment [13] was 91.8%; in [14], 99.9%; in [15], 98.7%; in experiment [16] it was 74.2%; in experiment [17], 96.5%; in [18], 98.6%. The growth in [19] is 106%.
